This is part of a sample that, as a whole, favours compounds with a hit. Of some 83,000 tested, about 20% had one in any assay.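 Cells were grown in 96-well plates and exposed to the test compound at a single concentration for 48 hours; results are reported as percent growth, with values below 10 considered active.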 Unmarked numbers belong to inactive results. Activity calls are given as the source filed them.
system: NCI-H460 lung; experiment: NCI-60 one-dose screen, 48 h (100 = growth as untreated, 0 = no growth, -100 = all killed); conditions: 10 µM unless noted

Structure (SMILES)	growth
COc1ccc2c(c1)OC1=C(C(=O)OC1)C2c1cc(OC)c2c(c1)OCO2 (stereo not drawn)	4.22% (active)
Cc1cccc(/C=N/Nc2cc(C)c3cccc(C)c3n2)n1	92.9%
COc1ccc(C2C=C(c3ccc(Cl)cc3)N=C3SC=C(C)N32)c(Br)c1 (stereo not drawn)	13.4%
COC1=C(OC)C(=O)C(CCCCCCCCCC[P+](c2ccccc2)(c2ccccc2)c2ccccc2)=C(C)C1=O	-52.1% (active)
CC1CN(c2oc(-c3ccccc3)nc2C#N)CC(C)O1 (stereo not drawn)	99.7%
COc1ccc(Cn2cc3c(c2-c2cc(OC)c(OC)c(OC)c2)CCc2cnoc2-3)cc1	4.4% (active)
COc1ccc(C2=C(c3cc(OC)c(OC)c(OC)c3)C(=O)CC2)cc1	0.331% (active)
COc1ccc2c(c1)NC1=C(C(=O)OC1)C2c1cc(OC)c2c(c1)OCO2 (stereo not drawn)	4.54% (active)
O=[N+]([O-])c1cc(S(=O)(=O)Oc2ccccc2)ccc1Cl	1.7% (active)
COc1cc(NC(N)=NCCC(C)(C)Oc2ccc(C(F)(F)F)cc2)ncc1C#N	-79.3% (active)
COc1ccc(Nc2nn3c(-c4ccccc4)cc(-c4ccccc4)nc3c2C(N)=O)c(OC)c1	20.3%
CC[N+](CC)=c1cc2oc3cc(N(C)C)ccc3nc-2cc1C	36.4%
COc1ccc(Nc2ncccc2C(=O)NCc2cn(Cc3cccc(Oc4ccccc4)c3)nn2)cc1	22.3%
CN(C)CCOC(=O)Nc1ccccc1Cl	105%
CN1CCN(Cc2ccc(NC(=O)c3cncc(C#Cc4cnc(N)c5cnccc45)c3)cc2C(F)(F)F)CC1	-9.5% (active)
CCC1=CCC[C@@]2(C)CCC[C@@]3(C)CCCC(C)(C)[C@]1([O-])[O+]32	109%
CCNc1nc(S(=O)(=O)CC)nc2ccccc12	101%
CC12CCC3C4(C)COC(c5ccco5)OC4CCC3(C)C1CC(C1=CCOC1=O)O2 (stereo not drawn)	102%
Cc1cc(C)n(-c2nnc3n2N=C(c2ccc(-c4ccccc4)cc2)CS3)n1	45.1%
N=c1ccc2nc3ccc(N)cc3sc-2c1	43.6%

Structure (SMILES)	growth
CN(C)CCCC(C#N)c1ccccc1 (stereo not drawn)	116%
O=S(=O)(NCCCNc1nccc(-n2ccc3cccnc32)n1)c1cccc(C(F)(F)F)c1	104%
COc1cccc(-c2cc3c(O)cc(C#N)cc3[nH]2)c1	96.9%
CCCCCCCCCCCCNC(=O)[C@H]1CSC(c2ccsc2)N1 (stereo partly drawn)	-80.1% (active)
c1ccc(Nc2nc(Nc3ccccc3)nc(Nc3ccccc3)n2)cc1	78%
O=C(Oc1ccccc1[N+](=O)[O-])C1CCCN1C(=O)OCc1ccccc1 (stereo not drawn)	116%
O=C(/C=C\c1cccc([N+](=O)[O-])c1)/C=C/c1cccc([N+](=O)[O-])c1	93.5%
CCCCCCCCCCCCNC(=O)[C@H]1CSC(c2cc3ccccc3s2)N1 (stereo partly drawn)	-54.8% (active)
COc1ccc(S(=O)(=O)Nc2cc(/C=C\c3cc(OC)c(OC)c(OC)c3)cc(OC)c2OC)cc1	8.41% (active)
Oc1ccc(Cl)cc1-c1cc(-c2ccc(F)cc2)n[nH]1	42.5%
CCCCN(CCCC)C(=O)CC	108%
COc1ccc(N2CCN(Cc3cc(C(=O)/C=C/c4c[nH]c5ccccc45)ccc3O)CC2)cc1	106%
O=C1c2c(c3c4ccccc4n(CCCCCCBr)c3c3[nH]c4ccccc4c23)C(=O)N1O	5.88% (active)
CCCCCCCC[C@@H](O)CC(=O)N[C@@H](CC(N)=O)C(=O)N[C@@H](CCC(N)=O)C(=O)N[C@@H](CC(=O)c1cc(C)cc(O)c1C(=O)c1c(O)cccc1O)CC(C)C	23.4%
S=C(S)NCCc1c[nH]c2ccccc12	103%
O=C1/C(=C/c2ccccc2)Oc2ccc(O)c(I)c21	103%
COc1ccc(C2=CC(c3cc(OC)c(OC)c(OC)c3)NC(=O)N2)cc1OC (stereo not drawn)	1.25% (active)
O=C(O)C1CCCCN1c1nc(Cl)nc(Cl)n1 (stereo not drawn)	105%
O=S(=O)(NCCCNc1nccc(-n2ccc3cccnc32)n1)c1ccc(Br)cc1	105%

system: HOP-92 NSCLC; experiment: as above; conditions: 10 µM unless noted

Structure (SMILES)	growth
COc1ccc2c(c1)OC1=C(C(=O)OC1)C2c1cc(OC)c2c(c1)OCO2 (stereo not drawn)	55%
Cc1cccc(/C=N/Nc2cc(C)c3cccc(C)c3n2)n1	75.5%
COc1ccc(C2C=C(c3ccc(Cl)cc3)N=C3SC=C(C)N32)c(Br)c1 (stereo not drawn)	95.6%
COC1=C(OC)C(=O)C(CCCCCCCCCC[P+](c2ccccc2)(c2ccccc2)c2ccccc2)=C(C)C1=O	-47.3% (active)
CC1CN(c2oc(-c3ccccc3)nc2C#N)CC(C)O1 (stereo not drawn)	123%
COc1ccc(Cn2cc3c(c2-c2cc(OC)c(OC)c(OC)c2)CCc2cnoc2-3)cc1	77.1%
COc1ccc(C2=C(c3cc(OC)c(OC)c(OC)c3)C(=O)CC2)cc1	40%
COc1ccc2c(c1)NC1=C(C(=O)OC1)C2c1cc(OC)c2c(c1)OCO2 (stereo not drawn)	43.8%
O=[N+]([O-])c1cc(S(=O)(=O)Oc2ccccc2)ccc1Cl	24.1%
COc1cc(NC(N)=NCCC(C)(C)Oc2ccc(C(F)(F)F)cc2)ncc1C#N	-10.6% (active)
COc1ccc(Nc2nn3c(-c4ccccc4)cc(-c4ccccc4)nc3c2C(N)=O)c(OC)c1	70.9%
CC[N+](CC)=c1cc2oc3cc(N(C)C)ccc3nc-2cc1C	63.9%
COc1ccc(Nc2ncccc2C(=O)NCc2cn(Cc3cccc(Oc4ccccc4)c3)nn2)cc1	68.5%
CN(C)CCOC(=O)Nc1ccccc1Cl	89.2%
CN1CCN(Cc2ccc(NC(=O)c3cncc(C#Cc4cnc(N)c5cnccc45)c3)cc2C(F)(F)F)CC1	-58.6% (active)
CCC1=CCC[C@@]2(C)CCC[C@@]3(C)CCCC(C)(C)[C@]1([O-])[O+]32	87.8%
CCNc1nc(S(=O)(=O)CC)nc2ccccc12	104%
CC12CCC3C4(C)COC(c5ccco5)OC4CCC3(C)C1CC(C1=CCOC1=O)O2 (stereo not drawn)	100%
Cc1cc(C)n(-c2nnc3n2N=C(c2ccc(-c4ccccc4)cc2)CS3)n1	-2.12% (active)
N=c1ccc2nc3ccc(N)cc3sc-2c1	40.6%

Structure (SMILES)	growth
CN(C)CCCC(C#N)c1ccccc1 (stereo not drawn)	105%
O=S(=O)(NCCCNc1nccc(-n2ccc3cccnc32)n1)c1cccc(C(F)(F)F)c1	106%
COc1cccc(-c2cc3c(O)cc(C#N)cc3[nH]2)c1	113%
CCCCCCCCCCCCNC(=O)[C@H]1CSC(c2ccsc2)N1 (stereo partly drawn)	-10% (active)
c1ccc(Nc2nc(Nc3ccccc3)nc(Nc3ccccc3)n2)cc1	60.9%
O=C(Oc1ccccc1[N+](=O)[O-])C1CCCN1C(=O)OCc1ccccc1 (stereo not drawn)	86.3%
O=C(/C=C\c1cccc([N+](=O)[O-])c1)/C=C/c1cccc([N+](=O)[O-])c1	84.3%
CCCCCCCCCCCCNC(=O)[C@H]1CSC(c2cc3ccccc3s2)N1 (stereo partly drawn)	62.5%
COc1ccc(S(=O)(=O)Nc2cc(/C=C\c3cc(OC)c(OC)c(OC)c3)cc(OC)c2OC)cc1	20.1%
Oc1ccc(Cl)cc1-c1cc(-c2ccc(F)cc2)n[nH]1	64.6%
CCCCN(CCCC)C(=O)CC	96.4%
COc1ccc(N2CCN(Cc3cc(C(=O)/C=C/c4c[nH]c5ccccc45)ccc3O)CC2)cc1	89.9%
O=C1c2c(c3c4ccccc4n(CCCCCCBr)c3c3[nH]c4ccccc4c23)C(=O)N1O	-13.6% (active)
CCCCCCCC[C@@H](O)CC(=O)N[C@@H](CC(N)=O)C(=O)N[C@@H](CCC(N)=O)C(=O)N[C@@H](CC(=O)c1cc(C)cc(O)c1C(=O)c1c(O)cccc1O)CC(C)C	-17.8% (active)
S=C(S)NCCc1c[nH]c2ccccc12	99.2%
O=C1/C(=C/c2ccccc2)Oc2ccc(O)c(I)c21	86%
COc1ccc(C2=CC(c3cc(OC)c(OC)c(OC)c3)NC(=O)N2)cc1OC (stereo not drawn)	6.24% (active)
O=C(O)C1CCCCN1c1nc(Cl)nc(Cl)n1 (stereo not drawn)	106%
O=S(=O)(NCCCNc1nccc(-n2ccc3cccnc32)n1)c1ccc(Br)cc1	109%
